EP2 antag = human EP2 receptor antagonists, primary screen, TR-FRET cAMP, C6 glioma cells | Prostaglandin E2 receptor EP2 subtype (Homo sapiens), P43116 | C6 glioma cells expressing human EP2; cells stimulated with saturating PGE2 | actives 0.52% (n = 260,000) | inhibition, % at 25 µM;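 active means percent inhibition above 40 after rounding to a whole number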;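 further: rat C6 glioma host cells with rolipram phosphodiesterase inhibitor present; the protocol text gives 20 µM as final concentration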
Target sequence (P43116 whole entry, looked up): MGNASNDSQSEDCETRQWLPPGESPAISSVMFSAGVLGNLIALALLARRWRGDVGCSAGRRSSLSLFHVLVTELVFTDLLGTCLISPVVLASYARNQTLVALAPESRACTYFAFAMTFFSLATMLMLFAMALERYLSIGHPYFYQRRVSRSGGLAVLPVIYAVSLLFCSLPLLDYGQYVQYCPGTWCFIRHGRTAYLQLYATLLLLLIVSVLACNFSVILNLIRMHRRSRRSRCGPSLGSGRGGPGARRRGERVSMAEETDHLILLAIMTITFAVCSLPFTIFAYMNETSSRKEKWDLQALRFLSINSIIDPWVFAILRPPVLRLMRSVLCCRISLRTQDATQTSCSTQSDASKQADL
HSV replic up = enhancers of HSV replication in host cells, fold increase, host cell viability. HSV replication augmentation in cells. maximum fold increase. actives 0.005% (n = 220,000); in the data active means maximum fold increase above about 1.5; tested in PC3 cells
Furin inhibitor = human furin inhibitors, primary screen, biochemical, fluorescence intensity | P09958 | purified furin, fluorogenic substrate cleavage | inhibition, % at 20 µM or 30 µM | actives 0.061% (n = 220,000); in the data active means inhibition above about 25%
Pf gametocyte = late stage P. falciparum gametocyte viability inhibitors, primary screen, ATP luminescence, HTS | actives 0.065% (n = 150,000) | P. falciparum stage V gametocytes, 24 h | AID 743093, 2013 | inhibition, % at 10.9 µM;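 active means inhibition above the mean plus 3 SD of compounds within the control limits, set per campaign, cut at about 38% in these data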;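 further: 0% = DMSO wells and 100% = medium only without gametocytes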
EP2 modulator = EP2 receptor modulators, cAMP readout, primary screen, cell-based, HTRF cAMP, PGE2 stimulation; actives 0.83% (n = 260,000); Prostaglandin E2 receptor EP2 subtype (Homo sapiens), P43116; EP2-expressing cells, cAMP HTRF FRET, PGE2 co-stimulation; induction, % at 25 µM;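 active means compounds whose cAMP rise, as percent of the full-agonist control response, exceeds 60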;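 further: rat C6 glioma line stably carrying human EP2 under a CMV promoter; the protocol text gives 20 µM as final concentration; 100% = response of wells given 1 µM PGE2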
Active calls of the source: *; i = inactive; ? = inconclusive; / = no result given; ! = a repeat was not active. An excerpt weighted towards active compounds, which were near 1.4% of everything screened.

SMILES	EP2 antag	HSV replic up	Furin inhibitor	Pf gametocyte	EP2 modulator
CNc1nc(Cl)c(SC)c(N2CCOCC2)n1	4	i	-7	11	-5
COc1cccc2c1C(=N)c1c(O)c3c(c(O)c1C2=O)C[C@](O)(C(C)=O)C[C@@H]3O[C@@H]1C[C@H](N)[C@@H](O)[C@H](C)O1	128*	/	/	/	-116
CCc1nnc(NS(=O)(=O)c2ccc(NC(=S)NC(=O)c3ccc(Br)cc3)cc2)s1	59*	i	-11	19	-79
CCOC(=O)C1(C)C=C(Nc2ccccc2)C(=O)N1c1ccccc1 (centres undefined)	7	i	-28	9	62*
NC(=O)CCn1c(C(=O)c2cccc([N+](=O)[O-])c2)c2ccccc2[n+]1[O-]	/	/	/	21	/
COc1cc(OC)c(C(=O)OCC(=O)N(Cc2ccccc2)C(C)(C)C)cc1OC	10	i	-22	-19	-17
CCOC(=O)CN1C(=O)C(CC)Oc2ccccc21 (centres undefined)	2	i	-22	/	2
c1ccc([C@H]2CNCCN2CCc2cccc3ccccc23)cc1	/	/	/	-25	/
Cc1ccc(-n2nnc3c(=O)oc4ccccc4c32)cc1	86*	i	-17	/	-17
CCC(=O)OC1CC(C)N(C(=O)c2ccccc2)c2ccc(C)cc21 (centres undefined)	11	i	-1	/	28
CCCn1c(=S)[nH]c2cc(C(=O)N3CCN(c4ccccc4OC)CC3)ccc2c1=O	12	i	-25	/	9
Cn1cccc1/C=C1\SC(=S)N(NC(=O)c2ccccc2)C1=O	6	i	7	2	5
NCCN1C(=O)c2ccccc2[C@@]1(O)c1ccc(Cl)cc1	13	/	/	/	0
Cc1cccc(NC(=O)c2c(-c3ccccc3)noc2C)n1	43*	i	-25	6	-55
CC(=O)N1CCN(c2ccc(NCc3cccs3)cc2)CC1	12	?	-26	/	-9
COC(=O)C1=CN(Cc2cccs2)C=C(C(=O)OC)C1c1ccc(OC)cc1OC	13	i	-44	/	52
COc1ccccc1NC(=O)c1cc(Cl)ccc1NC(=O)c1ccco1	13	i	-2	11	30
CC1=NOC(=O)/C1=C\c1ccc(-c2ccccc2Br)o1	44*	i	-9	/	14
c1ccc(Nc2nc(NCc3ccco3)c3ccccc3n2)cc1	62*	i	-15	-6	-46
CCC(C)Oc1nc(C)cc(C)c1S(=O)(=O)c1ccccc1C (centres undefined)	12	i	-5	-29	64*
Cc1cc2ccccc2nc1SCC(=O)NC(C)(C)C	7	/	/	/	87*
CC(C(=O)Nc1ccccc1Oc1ccccc1)c1ccccc1 (centres undefined)	6	i	-9	60*	64*
CC(C)Cc1cc(C(=O)Nc2ccc(F)cc2F)no1	10	i	-13	/	6
COc1ccc(C2=NN(Cc3c(F)cccc3Cl)C(=O)CC2)cc1	9	i	-26	-5	63*
O=C(Nc1ccc(Cl)cc1)c1sccc1-n1cccc1	-1	i	-25	7	63*
SMILES	EP2 antag	HSV replic up	Furin inhibitor	Pf gametocyte	EP2 modulator
COC(=O)c1cc(NC(=O)c2ccco2)ccc1Cl	10	/	/	/	-73
O=c1c(O)c(-c2ccccc2)oc2ccccc12	112*	/	/	/	-22
OC(CN1CCC2(CC1)CC(O)c1ccc3ccccc3c1O2)c1ccc(Cl)cc1 (centres undefined)	50*	/	/	/	-86
Cc1nc2ccc(NC(=O)c3cc([N+](=O)[O-])cc([N+](=O)[O-])c3Cl)cc2s1	121*	i	-11	/	-2
COc1ccc(Cl)cc1C(=O)NCCc1ccc(S(=O)(=O)NC(=O)NC2CCCCC2)cc1	12	i	-6	/	34
CCc1ccc2[nH]c(=O)c(CN(CCN(C)C)C(=S)Nc3ccccc3)cc2c1	17	/	/	/	-57
Cc1ccc(S(=O)(=O)Nc2c(C)n(C)n(-c3ccccc3)c2=O)cc1C(=O)OC(C)C(=O)N(C)c1ccccc1 (centres undefined)	2	i	9	-56	3
COc1ccc(N2C(=O)CSC23C(=O)N2CCCc4cccc3c42)cc1 (centres undefined)	8	i	-15	42*	-9
CO/C=C/C#CC1(O)CCN(C)CC1	7	i	-23	/	9
Cn1c(=O)c2c(nc(SCCCC#N)n2Cc2c(F)cccc2Cl)n(C)c1=O	7	i	-23	/	18
N[C@@H](CCC(=O)N[C@H](CSN=O)C(=O)NCC(=O)O)C(=O)O	17	/	/	/	10
CCOc1ccccc1/C=C(\NC(=O)c1ccccc1)C(=O)NCCC(=O)O	10	i	-5	-14	3
Oc1c(Cl)cc(CN(Cc2cc(Cl)c(O)c(Cl)c2)C2CCCCC2)cc1Cl	44*	/	/	/	-13
COc1ccc(CSc2nnc(N)s2)cc1F	10	i	-28	/	12
c1ccc(Sc2ncnc3ccccc23)cc1	5	i	-6	-2	20
O=C(O)C1CCc2sc3[nH]c(=S)n(-c4ccccc4)c(=O)c3c21 (centres undefined)	9	i	-12	-8	27
CC(=O)c1ccc(NC(=O)c2ccccc2Sc2ncnc3sc(C)c(C)c23)cc1	10	i	-12	/	10
Cc1ccccc1C1c2[nH]c3ccccc3c2CCN1CCCn1cccn1 (centres undefined)	9	i	-20	-16	64*
Cc1nc(C2CCC3C4CCC5=CC(=O)CC[C@]5(C)C4CC[C@]23C)cs1 (some centres undefined)	4	i	-28	/	21
COC(=O)c1ccc(S(=O)(=O)N2CCCCCC2)cc1	9	i	-13	/	14
COc1cc2nc(-c3ccc(Br)o3)oc(=O)c2cc1OC	40*	i	-17	/	5
O=C(Nc1cccc(-c2cn3ccccc3n2)c1)c1cccc(Cl)c1	61*	i	-14	-11	-14
COc1ccc(N/C=C(\C#N)c2nc3ccccc3n2C)c(OC)c1	6	i	0	-16	63*
c1ccc(C2=NC(c3ccccc3)N=C(c3ccccc3)N2)cc1	9	i	-10	/	25
CCOc1ccc(OCC)c(-c2c(=O)n(OCc3ccccc3Br)c3ccccc3[n+]2[O-])c1	5	i	-14	22	64*

Compound activity from PubChem.
